BAZ2B inh: blocks human BAZ2B; AID 504333; hit rate 4.4% among 360,000; Potency, µM (top dose mostly 114 µM), most hits filed as inhibitors; Q9UIF8; AlphaScreen BAZ2B-H3K14Ac peptide displacement; also: nearly all actives have a fitted effect of over 60% in size
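Inhibition is scored as reduced AlphaScreen emission. The BAZ2B/b-H3(5-23)K14Ac complex (50 nM each) in PBS pH 7.4, 0.01% Tween-20 meets compound (up to 110 uM) for 30 min at RT before bead addition.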
PLK1 PBD inh: blocks phosphopeptide binding to human PLK1 polo-box domain. Plk1 PBD binding of FITC phosphopeptide, fluorescence polarization. Potency, µM, most hits filed as inhibitors. hit rate 2.8% among 360,000. AID 720504; also: series mostly up to about 57 µM; nearly all actives have a fitted effect of over 65% in size
G9a block: inhibitors of human histone lysine methyltransferase G9a | G9a H3K9 monomethylation, AlphaScreen, 2 h | Potency, µM (highest dose often 102 µM), most hits filed as inhibitors | hit rate 8.8% among 350,000 | AID 504332; also: nearly all actives have a fitted effect of over 75% in size
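Signal arises when biotinylated H3K9 peptide, once monomethylated, bridges streptavidin donor and antibody-captured acceptor beads. Enzyme at 20 nM was preincubated 15 min with test compounds; peptide 500 nM and SAM 20 uM then reacted for 2 h.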
PI5P4K alpha inh: inhibitors of human PI5P4K alpha; P48426; PI5P4Kalpha enzyme, ADP-Glo luminescence, 60 min; stronger effect = lower value; max response, %; hit rate 1.2% among 330,000; active = max response of -50% or lower; inconclusive = between -30% and -50%; inactive = -30% or higher; also: value at the top dose of about 77 µM
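Reactions run in 0.038 M HEPES pH 7.4, 0.28 mM EGTA, 0.1% CHAPS and 5% DMSO, with PI5P4Kalpha, substrate, compound and 5 microM ATP final, one hour at room temperature. Readout is ADP-Glo luminescence.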
HP1b chromo inh: HP1-beta chromodomain-methylated histone interaction inhibition. hit rate 0.56% among 390,000. AlphaScreen HP1-beta / biotin-H3K9me3 peptide binding. Potency, µM (titrated, usually from 114 µM), hits mostly inhibitors; also: nearly all actives have a fitted effect of over 70% in size
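Compound inhibition of the preformed complex between 50 nM HP1-beta and 50 nM biotinylated H3K9me3 peptide was read by AlphaScreen. Buffer was PBS pH 7.4 with 0.01% Tween-20. Incubations ran 30 min at room temperature, with 10 ug/mL donor/acceptor beads.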
JMJD2A Tudor inh: inhibitors of human JMJD2A Tudor domain. O75164. AlphaScreen JMJD2A-Tudor / H3K4me3 peptide binding. Potency, µM (doses to about 114 µM), actives largely listed as inhibitors. hit rate 4.4% among 390,000; also: nearly all actives have a fitted effect of over 50% in size
Hits are given with their value; [ ] = remark or other dose. This is a sample that favours compounds with a hit; in the whole collection about 12% have one here. Unless noted, calls follow the shape of the dose curve; as a rule, active = well fitted curve in the direction sought with a large enough effect; inconclusive = small, poorly fitted or top-dose-only effect, or another doubt; inactive = no such curve, though single readings can be large; an effect the other way counts as inactive or inconclusive.

Screening CC1CCN(C(=O)c2ncn(Cc3ccccc3)c2C(=O)N2CCC(C)CC2)CC1 returned PLK1 PBD inh inactive, PI5P4K alpha inh inactive, HP1b chromo inh inactive and JMJD2A Tudor inh inactive.
CCOc1ccc(S(=O)(=O)Nc2ccc3c(c2)CCCN3S(=O)(=O)c2ccc(C)cc2)cc1 was read as BAZ2B inh 56µM, G9a block inconclusive, HP1b chromo inh inactive and JMJD2A Tudor inh inactive.
For COc1ccc(-c2cc(C(F)(F)F)nc(SCC(=O)N3CCCCC3)n2)cc1OC the results were BAZ2B inh inactive, G9a block inactive, HP1b chromo inh inactive and JMJD2A Tudor inh inactive.
Screening Cc1ccccc1OCC(=O)Nc1ccc2nc(SCC(=O)N3CCCC3)sc2c1 returned BAZ2B inh inactive, G9a block inactive, HP1b chromo inh inactive and JMJD2A Tudor inh inactive.
For O=C(O)c1cccc(N/N=C/c2cc(Br)cc(Br)c2O)c1 the results were BAZ2B inh inconclusive, PLK1 PBD inh 24µM, G9a block inconclusive, PI5P4K alpha inh inactive, HP1b chromo inh inactive and JMJD2A Tudor inh inconclusive.
`O=C(NNC(=S)NC(=O)c1ccccc1[N+](=O)[O-])c1ccc(Cl)cc1Cl` gave BAZ2B inh inactive, PLK1 PBD inh inactive, G9a block 17.8µM, PI5P4K alpha inh inactive, HP1b chromo inh inactive and JMJD2A Tudor inh inactive.
For COCCC(=O)N1CCC(Oc2ccc(C(=O)N(C)C3CCCCC3)cc2)CC1 the results were BAZ2B inh inactive, PLK1 PBD inh inactive, G9a block inactive[0.501 µM], PI5P4K alpha inh inactive, HP1b chromo inh inactive and JMJD2A Tudor inh inactive.
For CCOc1ccc(S(=O)(=O)N2CCOCC2)cc1NC(=O)C1CSC2(C)CCC(=O)N12 (centres undefined) the results were BAZ2B inh inactive, PLK1 PBD inh inactive, G9a block 44.7µM, PI5P4K alpha inh inactive, HP1b chromo inh inactive and JMJD2A Tudor inh inactive.
CCCCC1=CC2=CC(=O)C(C)(OC(=O)CC)C(=O)C2=CN1CCCCO (centres undefined) was read as BAZ2B inh inactive, PLK1 PBD inh inactive, G9a block inactive, PI5P4K alpha inh inactive, HP1b chromo inh inactive and JMJD2A Tudor inh inactive.
`CS(=O)(=O)N1CCc2cc(-c3csc(NCC4CCCO4)n3)ccc21` (centres undefined) gave BAZ2B inh inactive, PLK1 PBD inh inconclusive, G9a block 5.6µM, HP1b chromo inh inactive and JMJD2A Tudor inh inactive.
Cc1cc(C)cc(N2C(=O)CS(=O)(=O)C23C(=O)N(C)c2ccccc23)c1 (centres undefined) was read as BAZ2B inh inactive, G9a block inconclusive, HP1b chromo inh inactive and JMJD2A Tudor inh inactive.
O=C(Cc1c(F)cccc1Cl)Nc1nccs1 was read as BAZ2B inh inactive, PLK1 PBD inh inactive, G9a block inactive, PI5P4K alpha inh inactive, HP1b chromo inh inactive and JMJD2A Tudor inh inactive.
For CC1CN(CCCCSc2ccc(Cl)cc2)CC(C)O1 (centres undefined) the results were BAZ2B inh inconclusive, PLK1 PBD inh inactive, G9a block 22µM, PI5P4K alpha inh inactive, HP1b chromo inh inconclusive and JMJD2A Tudor inh 18µM.
For O=C(NNc1ccc(C(F)(F)F)cc1[N+](=O)[O-])c1ccc(NS(=O)(=O)c2ccc(F)cc2)cc1 the results were BAZ2B inh 10µM, PLK1 PBD inh inactive, G9a block 25µM, PI5P4K alpha inh inconclusive, HP1b chromo inh inconclusive and JMJD2A Tudor inh 22µM.
`COc1ccc(-n2c(CN3CCN(c4ccccn4)CC3)nc3ccc([N+](=O)[O-])cc3c2=O)c(OC)c1` gave BAZ2B inh inconclusive, PLK1 PBD inh inactive, G9a block 32µM, PI5P4K alpha inh inactive, HP1b chromo inh inactive and JMJD2A Tudor inh inconclusive.
`Oc1c(C(c2ccccc2F)N2CCCC2)sc2nc(-c3ccco3)nn12` (centres undefined) gave BAZ2B inh inactive, G9a block inactive, HP1b chromo inh inactive and JMJD2A Tudor inh inactive.
`COc1cc(/C=C2/SC(=Nc3ccc(O)cc3)NC2=O)cc(OC)c1O` gave BAZ2B inh inactive, PLK1 PBD inh inactive, G9a block inactive, PI5P4K alpha inh -51, HP1b chromo inh inactive and JMJD2A Tudor inh inactive.
Screening O=c1nc2n(c3sc4c(c13)CCCC4)C(CBr)CS2 (centres undefined) returned BAZ2B inh inactive, PLK1 PBD inh inactive, G9a block 50µM, PI5P4K alpha inh inactive, HP1b chromo inh inactive and JMJD2A Tudor inh inactive.
`COc1ccc(-c2nc(SCC(=O)NCc3ccco3)c(-c3ccccc3)[nH]2)cc1OC` gave BAZ2B inh inconclusive, PLK1 PBD inh inactive, G9a block 44.7µM, PI5P4K alpha inh inactive, HP1b chromo inh inactive and JMJD2A Tudor inh inconclusive.
Screening O=c1cc(CN2CCCCCCC2)c2ccccc2o1 returned PLK1 PBD inh inactive and PI5P4K alpha inh inactive.
COc1ccc(C)cc1NC(=O)COc1cc(=O)n(C)c2ccccc12 was read as BAZ2B inh inactive, G9a block inactive, HP1b chromo inh inactive and JMJD2A Tudor inh inactive.
`Cc1ccc(N2C(=O)CC(Sc3ccccc3C(=O)O)C2=O)cc1C` (centres undefined) gave BAZ2B inh inactive, PLK1 PBD inh inconclusive, G9a block 1.58µM, PI5P4K alpha inh inactive, HP1b chromo inh inactive and JMJD2A Tudor inh inactive[11.4 µM].
Screening CCCCN(C(=O)c1ccc(-c2ccc(Cl)cc2)o1)c1c(N)n(CCCC)c(=O)[nH]c1=O returned BAZ2B inh inactive, PLK1 PBD inh inactive, G9a block inactive[12.7 µM], PI5P4K alpha inh inactive, HP1b chromo inh inactive and JMJD2A Tudor inh inactive.
For C/C(=N\Nc1ccc(S(N)(=O)=O)cc1[N+](=O)[O-])c1ccccc1O the results were BAZ2B inh inactive, PLK1 PBD inh inactive, G9a block inactive, PI5P4K alpha inh inactive, HP1b chromo inh inactive and JMJD2A Tudor inh inactive.
For Oc1ccccc1/C=N/NC(=S)NC1CC2C=CC1C2 (centres undefined) the results were BAZ2B inh 28µM, PLK1 PBD inh inactive, G9a block inconclusive, PI5P4K alpha inh inactive, HP1b chromo inh inactive and JMJD2A Tudor inh 45µM.
Screening Cc1ccccc1NC(=O)CSc1nnc(-c2cccc(Cl)c2)o1 returned BAZ2B inh inactive, G9a block inactive, HP1b chromo inh inactive and JMJD2A Tudor inh inactive.
CCc1ccccc1Nc1nc(N)nc(CSCC(=O)c2cc(C)n(C)c2C)n1 was read as BAZ2B inh 56µM, PLK1 PBD inh inactive, G9a block inconclusive, PI5P4K alpha inh inactive, HP1b chromo inh inactive and JMJD2A Tudor inh inconclusive.
For CN(C(=O)c1ccc(NC(=O)Cc2cccc(NC(=O)C3CCCN(C(=O)CCc4ccccc4)C3)c2)cc1)C1CC1 (centres undefined) the results were PLK1 PBD inh inactive, PI5P4K alpha inh inactive, HP1b chromo inh inactive and JMJD2A Tudor inh inactive.

High-throughput results deposited in PubChem BioAssay by National Center for Advancing Translational Sciences (NCATS).
